In PubChem BioAssay (NCATS):
Results filed as inconclusive are left out. The source made the active and inactive calls. The call rests on the fitted dose curve; in most records, active means well fitted curve in the direction sought with a large enough effect; inconclusive means small, poorly fitted or top-dose-only effect, or another doubt; inactive means no such curve, though single readings can be large; an effect the other way counts as inactive or inconclusive. Where a SMILES comes first, the peptide text is derived from it. [ ]: non-standard residue; d: D form. pGlu = O=C1CC[C@@H](C(=O)O)N1

Key:
[1] = qHTS of pediatric cancer cell lines to identify multiple opportunities for drug repurposing: Primary screen for SK-N-SH cells (AID 1347098); further: nearly all actives have a fitted effect of over 65% in size; further: potency means the concentration at half of the fitted maximal effect
Procedure, shortened: (§1)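 Cells (500-1,000/well) rested 5 h, then received compounds for 48 h; metabolically active cells were measured by CellTiter-Glo luminescence. Final concentrations spanned up to 46 µM (MIPE, 11-point) or 0.59 nM-46 µM (NPC, 8-point) in primary screens, 11-point in follow-ups.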

[2] = qHTS of pediatric cancer cell lines to identify multiple opportunities for drug repurposing: Primary screen for NB1643 cells (AID 1347099); further: nearly all actives have a fitted effect of over 50% in size
Procedure, shortened: (§2)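 Plated cells (500-1,000 per well, growth media) were allowed to settle for 5 hours, treated with compound dilutions for 48 hours, then lysed with CellTiter-Glo for 15 min at room temperature before luminescence reading.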

[3] = qHTS of pediatric cancer cell lines to identify multiple opportunities for drug repurposing: Primary screen for RD cells (AID 1347104); further: nearly all actives have a fitted effect of over 55% in size; further: potency means the concentration at half of the fitted maximal effect
Procedure, shortened: as §2

[4] = qHTS of pediatric cancer cell lines to identify multiple opportunities for drug repurposing: Primary screen for MG 63 (6-TG R) cells (AID 1347105); further: nearly all actives have a fitted effect of over 50% in size
Procedure, shortened: as §2

[5] = qHTS of pediatric cancer cell lines to identify multiple opportunities for drug repurposing: Primary screen for control Hh wild type fibroblast cells (AID 1347106);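 further: series mostly up to about 46 µM; a drop in luminescence marks cytotoxicity and a rise apparent proliferation; nearly all actives have a fitted effect of over 55% in size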
Procedure, shortened: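 Viability after 48 h compound treatment at 37C, 500-1,000 cells/well, read as ATP luminescence with CellTiter-Glo. Primary screens used 11-point (MIPE, 0.78 nM-46 µM) or 8-point (NPC, 0.59 nM-46 µM) final concentrations; follow-up screens used 11-point dilutions.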

[6] = qHTS of pediatric cancer cell lines to identify multiple opportunities for drug repurposing: Primary screen for Rh30 cells (AID 1347107); further: series mostly up to about 46 µM; nearly all actives have a fitted effect of over 75% in size
Procedure, shortened: (§3)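 Cells (500-1,000/well) in growth media were settled 5 h at 37 degrees C, then given compounds for 48 h. Viability was read as CellTiter-Glo luminescence. Primary runs used MIPE at 11 points (0.78 nM-46 µM) and NPC at 8 points (0.59 nM-46 µM); follow-ups used 11 points.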

[7] = qHTS of pediatric cancer cell lines to identify multiple opportunities for drug repurposing: Primary screen for Rh41 cells (AID 1347108); further: nearly all actives have a fitted effect of over 70% in size; further: potency means the concentration at half of the fitted maximal effect
Procedure, shortened: as §2

[8] = qHTS of pediatric cancer cell lines to identify multiple opportunities for drug repurposing: Primary screen for BT-12 cells (AID 1347101); further: nearly all actives have a fitted effect of over 25% in size; further: potency means the concentration at half of the fitted maximal effect
Procedure, shortened: as §1

[9] = qHTS of pediatric cancer cell lines to identify multiple opportunities for drug repurposing: Primary screen for Rh18 cells (AID 1347102); further: nearly all actives have a fitted effect of over 65% in size
Procedure, shortened: as §3

[10] = qHTS of pediatric cancer cell lines to identify multiple opportunities for drug repurposing: Primary screen for OHS-50 cells (AID 1347103); further: nearly all actives have a fitted effect of over 40% in size; further: potency means the concentration at half of the fitted maximal effect
Procedure, shortened: as §1

[11] = qHTS of pediatric cancer cell lines to identify multiple opportunities for drug repurposing: Primary screen for LAN-5 cells (AID 1347100); further: potency means the concentration at half of the fitted maximal effect
Procedure, shortened: as §3

[12] = qHTS of pediatric cancer cell lines to identify multiple opportunities for drug repurposing: Confirmatory screen for A673 cells (AID 1347110);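 further: potency means the concentration at half of the fitted maximal effect; cells exposed to compound for 48 h before the viability read; nearly all actives have a fitted effect of over 65% in size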
Procedure, shortened: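 Concentration-response curves came straight from titrations: 11 points (0.78 nM to 46 µM) for MIPE and several concentrations (0.59 nM to 46 µM) for NPC in primary, 11 points in follow-up. Readout: ATP luminescence at 48 h.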

[13] = qHTS of pediatric cancer cell lines to identify multiple opportunities for drug repurposing: Confirmatory screen for SK-N-MC cells (AID 1347111);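 further: potency means the concentration at half of the fitted maximal effect; cells exposed to compound for 48 h before the readout; nearly all actives have a fitted effect of over 70% in size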
Procedure, shortened: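 Metabolically active cells were quantified by ATP-dependent luminescence (CellTiter-Glo, 15 min at room temperature) following 48 h treatment. Cells had been plated at 500-1,000 per well and settled for 5 h beforehand.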

[14] = qHTS of pediatric cancer cell lines to identify multiple opportunities for drug repurposing: Confirmatory screen for BT-12 cells (AID 1347112); further: potency means the concentration at half of the fitted maximal effect; nearly all actives have a fitted effect of over 55% in size
Procedure, shortened: as §3

[15] = qHTS of pediatric cancer cell lines to identify multiple opportunities for drug repurposing: Confirmatory screen for LAN-5 cells (AID 1347113); further: potency means the concentration at half of the fitted maximal effect; nearly all actives have a fitted effect of over 65% in size
Procedure, shortened: as §3

[16] = qHTS of pediatric cancer cell lines to identify multiple opportunities for drug repurposing: Confirmatory screen for DAOY cells (AID 1347114)
Procedure, shortened: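 Viability measured as metabolically active cells via CellTiter-Glo luminescence following 48 hours of compound exposure, 11-point dilutions in confirmatory testing. 500-1,000 cells/well plated 5 hours before dosing; controls were DMSO and 2.3 µM bortezomib.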

[17] = qHTS of pediatric cancer cell lines to identify multiple opportunities for drug repurposing: Confirmatory screen for NB-EBc1 cells (AID 1347115);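 further: potency means the concentration at half of the fitted maximal effect; cells exposed to compound for 48 h before the viability read; nearly all actives have a fitted effect of over 45% in size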
Procedure, shortened: as §3

[18] = qHTS of pediatric cancer cell lines to identify multiple opportunities for drug repurposing: Confirmatory screen for BT-37 cells (AID 1347117); further: potency means the concentration at half of the fitted maximal effect; nearly all actives have a fitted effect of over 55% in size
Procedure, shortened: as §3

[19] = qHTS of pediatric cancer cell lines to identify multiple opportunities for drug repurposing: Confirmatory screen for TC32 cells (AID 1347118)
Procedure, shortened: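 Measured quantity: luminescence from CellTiter-Glo, reflecting metabolically active TC32 cells following 48 h of compound. Curves came straight from multi-point titrations, with 8 or 11 points in primary and 11 in confirmatory screening.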

[20] = qHTS of pediatric cancer cell lines to identify multiple opportunities for drug repurposing: Confirmatory screen for MG 63 (6-TG R) cells (AID 1347119)
Procedure, shortened: as §3

Measured: Potency

CC[N+](CC)(CC)CCOC(=O)C(C1CCCC1)C1CCCC1
inactive: [1] | [2] | [3] | [4] | [5] | [6] | [7]

CCCC(=O)Nc1ccc(O)c(C(C)=O)c1
inactive: [1] | [2] | [8] | [9] | [10] | [3] | [4] | [5] | [6] | [7]

CNC(=O)c1c(I)c(NC(C)=O)c(I)c(C(=O)O)c1I
inactive: [1] | [2] | [9] | [10] | [3] | [4] | [5] | [6] | [7]

CO/N=C(\C(=O)O)c1csc(NC(=O)CCl)n1
inactive: [1] | [2] | [8] | [9] | [10] | [3] | [4] | [5] | [6] | [7]

N#CSCC(=O)O
inactive: [1] | [2] | [8] | [9] | [10] | [3] | [4] | [5] | [6] | [7]

CCCOc1ccc2c(c1)CC[C@@H]1[C@@H]2CC[C@]2(C)C(OC)CC[C@@H]12 (some centres undefined)
inactive: [1] | [2] | [8] | [9] | [3] | [4] | [5] | [6] | [7]

CN1[C@@H]2CC[C@H]1CC(NC(=O)n1c(=O)[nH]c3ccccc31)C2 (some centres undefined)
inactive: [1] | [2] | [8] | [9] | [10] | [3] | [4] | [5] | [6] | [7]

O=C(O)c1ccccc1Nc1cc(Cl)ccc1C(=O)O
inactive: [11] | [8] | [9] | [10] | [3] | [4] | [5] | [6]
active: [1] 11.9 µM

CCCC(CCC)(C(=O)OCC)C(=O)OCC
inactive: [1] | [2] | [8] | [9] | [10] | [3] | [4] | [5] | [6] | [7]

CC(=O)O[C@H]1CC[C@@]2(C)C(=CC[C@@H]3[C@@H]2CC[C@]2(C)C(C(C)=O)=CC[C@@H]32)C1
inactive: [1] | [11] | [8] | [9] | [10] | [3] | [4] | [5] | [6]

O=C(O)Cc1ccccc1Oc1ccc(Cl)cc1Cl
inactive: [1] | [11] | [8] | [9] | [10] | [3] | [4] | [5] | [6] | [7]

Nc1ccc2cc3ccc(N)cc3nc2c1
active: [1] 7.7 µM | [11] 4.22 µM | [8] 7.77 µM | [3] 21.1 µM | [12] 7.37 µM | [13] 8.27 µM | [14] 16.5 µM | [15] 8.27 µM | [16] 9.27 µM | [17] 13.1 µM | [18] 11.7 µM | [19] 9.27 µM | [20] 23.3 µM

CCNC(=O)[C@@H]1CCCN1C(=O)[C@H](CCCN=C(N)N)NC(=O)[C@H](CC(C)C)NC(=O)CNC(=O)[C@H](Cc1ccc(O)cc1)NC(=O)[C@H](CO)NC(=O)[C@H](Cc1c[nH]c2ccccc12)NC(=O)[C@H](Cc1cnc[nH]1)NC(=O)[C@@H]1CCC(=O)N1 ([pGlu]HWSYGLRP-NHEt)
inactive: [1] | [11] | [8] | [10] | [4] | [5] | [6] | [7]

CCCCCC[C@@H](CCC)C(=O)O
inactive: [1] | [11] | [9] | [10] | [3] | [4] | [5] | [6] | [7]

O=C1NC(c2ccccc2)(c2ccccc2)C(=O)N1COP(=O)(O)O
inactive: [1] | [11] | [9] | [10] | [3] | [4] | [5] | [6] | [7]

Nc1cccc2c(N)cccc12
active: [1] 28 µM | [10] 31.7 µM | [7] 30.6 µM
inactive: [11] | [4] | [5]

CCCCCC(=O)O[C@]1(C(C)=O)CC[C@H]2[C@@H]3CCC4=CC(=O)CC[C@]4(C)[C@H]3CC[C@@]21C
inactive: [4] | [5] | [6]
active: [1] 24.4 µM | [11] 26.6 µM | [8] 27.6 µM | [10] 15.5 µM

O=C(O)C1CCC1
inactive: [1] | [11] | [8] | [9] | [10] | [3] | [4] | [5] | [6] | [7]

O=C(CCCCC(=O)Nc1c(I)cc(I)c(C(=O)O)c1I)Nc1c(I)cc(I)c(C(=O)O)c1I
inactive: [1] | [11] | [8] | [9] | [10] | [3] | [4] | [5] | [6] | [7]

O=C(Nc1ccc(S(=O)(=O)N2CCOCC2)cc1)c1cc(Cl)ccc1NS(=O)(=O)c1ccc(Cl)s1
inactive: [1] | [11] | [8] | [9] | [10] | [3] | [4] | [6] | [7]

O=[N+]([O-])c1cncn1CCN1CCOCC1
inactive: [1] | [11] | [8] | [9] | [10] | [3] | [4] | [5] | [6] | [7]
